Assay results as given in PubChem BioAssay (NCATS).
Inconclusive results are not listed. Active and inactive are the calls of the source. The call rests on the fitted dose curve; in most records, active means well fitted inhibition curve with a large enough effect in the repeat runs; inconclusive means weak or mixed curves; inactive means no such curve, though single readings can be large or run the other way.

Molecular target: Cytochrome P450 2C9 (Homo sapiens) (UniProt P11712)
Assay: Cytochrome P450 family 2 subfamily C member 9 (CYP2C9) small molecule antagonists: luciferase biochemical (cell-free) qHTS assay (AID 1645842); further: nearly all actives have a fitted effect of over 55% in size
Details: P450-Glo CYP2C9 enzyme assay, luciferin luminescence; series mostly up to 57.4 µM
Experimental: National Center for Advancing Translational Sciences [NCATS] Assay Overview: Cytochrome P450 (CYP) enzymes are membrane-bound hemeproteins that play a key role in metabolism of drugs and xenobiotics. Assaying the effect of chemicals on CYP isozymes is useful to minimize the adverse drug reactions and toxicities in drug development process. Chemical compounds were tested for their effect on CYP enzyme activities by using P450-Glo (TM) screening systems (Promega Corporation, Madison, WI). These systems provide a luminescent method containing proluciferin substrates and are converted to luciferin products by CYP isozymes. The luciferin products formed are detected with a luciferin detection reagent, and the amount of light produced is proportional to CYP activity. P450-Glo (TM) CYP2C9 screening system (Catalog. No. V9790) was used to detect the compounds that interfere in CYP2C9 activity.
Assay Protocol Summary: Two ul of enzyme-substrate mix supplemented with 0.4% Bovine Serum Albumin was dispensed into medium binding white/solid 1536-well plates (Greiner Bio-One North America Inc., Monroe, NC) using a Flying Reagent Dispenser (FRD, Aurora Discovery, San Diego, CA). […] The assay plates were incubated at room temperature for 10 min. Then 2 ul of NADPH regeneration solution was added to each well of the assay plates using an FRD and incubated at 37C for 1 h. The reaction was stopped by adding 4 ul of detection reagent using an FRD and after 20 min incubation at room temperature, the luminescence signal was measured using a ViewLux plate reader (Perkin Elmer, Shelton, CT). Data were expressed as relative luminescence units.
Potency means the concentration at half of the fitted maximal effect.

Cytochrome P450 2C9 (Homo sapiens), sequence (P11712 whole entry, looked up): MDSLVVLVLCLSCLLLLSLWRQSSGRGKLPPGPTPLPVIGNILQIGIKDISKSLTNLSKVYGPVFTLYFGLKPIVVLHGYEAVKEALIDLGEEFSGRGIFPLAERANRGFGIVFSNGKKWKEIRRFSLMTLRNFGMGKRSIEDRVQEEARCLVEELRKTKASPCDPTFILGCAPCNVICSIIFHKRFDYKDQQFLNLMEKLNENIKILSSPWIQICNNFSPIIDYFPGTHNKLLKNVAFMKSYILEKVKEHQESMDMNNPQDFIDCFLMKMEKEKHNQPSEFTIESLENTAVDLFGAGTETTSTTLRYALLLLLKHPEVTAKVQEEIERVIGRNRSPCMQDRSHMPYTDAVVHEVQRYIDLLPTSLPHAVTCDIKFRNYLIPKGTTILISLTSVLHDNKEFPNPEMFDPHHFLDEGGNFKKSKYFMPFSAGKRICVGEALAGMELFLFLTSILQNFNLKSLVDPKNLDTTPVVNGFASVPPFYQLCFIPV

Row | Compound | Potency
1 | Cc1sc2c(c1C)C(c1ccc(Cl)cc1)=N[C@@H](CC(N)=O)c1nnc(C)n1-2 | inactive
2 | CC(O)(c1ccccc1)C(Cc1ccc(Cl)cc1)n1cncn1 (stereo not given) | 0.952 µM (active)
3 | N#Cc1ccccc1-c1cc(-c2ccccn2)cn(-c2ccccc2)c1=O | 13.5 µM (active)
4 | CN(C)c1cc2c(cc1Sc1nc3c(N)nccc3n1CCNCC(C)(C)C)OCO2 | 3.79 µM (active)
5 | CN1C(=O)[C@@H](Cc2c[nH]c3ccccc23)N=C(c2ccccc2F)c2ccccc21 | 6.74 µM (active)
6 | C1=C(c2cnc[nH]2)c2ccsc2CC1 | 3.38 µM (active)
7 | O=C(CC1NCCC[C@H]1O)Cn1cnc2cc(Br)c(Cl)cc2c1=O (stereo not given in full) | inactive
8 | CCCCCn1cc(C(=O)Oc2cccc3cccnc23)c2ccccc21 | 3.38 µM (active)
9 | C[C@H](Nc1ncnc2nc[nH]c12)c1nc2ccc(F)cc2c(=O)n1-c1ccccc1 | 12 µM (active)
10 | COc1ccsc1CNCC[C@@]1(c2ccccn2)CCOC2(CCCC2)C1 | inactive
11 | CCCCCn1cc(C(=O)C2C(C)(C)C2(C)C)c2ccccc21 | 10.7 µM (active)
12 | CCOP(=S)(OCC)SCSc1ccc(Cl)cc1 | 0.213 µM (active)
13 | Fc1cc(F)c2c(c1)C1C=CCC1C(c1cccnc1)N2 (stereo not given) | 5.35 µM (active)
14 | COC(=O)c1ccccc1C(=O)OC | inactive
15 | Cc1ccc(Cn2nc(C(=O)N[C@@H]3C(C)(C)[C@@H]4CC[C@@]3(C)C4)cc2-c2ccc(Cl)c(C)c2)cc1 | 2.68 µM (active)
16 | O=C1CN=C(c2ccccc2Cl)c2cc(Br)ccc2N1 | 13.5 µM (active)
17 | O=C1Nc2ccc3ncsc3c2/C1=C/c1cnc[nH]1 | 3.38 µM (active)
18 | Cc1sc2c(c1C)C(c1ccc(Cl)cc1)=NC(CC(=O)Nc1ccc(O)cc1)c1nnc(C)n1-2 (stereo not given) | inactive
19 | N#Cc1ccc(N2CCN(C(=O)COc3ccc4[nH]cc(CCN)c4c3)CC2)cc1 | 1.69 µM (active)
20 | CCOc1cc(C=O)ccc1O | inactive

Row | Compound | Potency
21 | C[C@H]1CN(Cc2ccc(CC(=O)N3CCC(Nc4cccc(F)c4)CC3)cc2)CCN1 | inactive
22 | CC1(C)C(=O)N(c2ccc(C#N)c(C(F)(F)F)c2)C(=O)N1CCCCO | 10.7 µM (active)
23 | CCc1nn(C)c(C(=O)NCc2ccc(Oc3ccc(C)cc3)cc2)c1Cl | 5.35 µM (active)
24 | C[C@@H](CN1CCC2(CC1)C(=O)NCN2c1cccc(F)c1)NC(=O)c1ccc(Br)cc1 | 9.52 µM (active)
25 | FC(F)(F)c1ccc(N2CCNCC2)nc1Cl | inactive
26 | CC(=O)N1N=C(c2ccc(N)cc2)c2cc3c(cc2C[C@H]1C)OCO3 | 12 µM (active)
27 | CC(=O)NCCCOc1ccc(C(=O)N2CCC(N3C(=O)CCc4ccccc43)CC2)cc1 | inactive
28 | c1cncc(OC[C@@H]2CCN2)c1 | inactive
29 | CN1C(=O)CN=C(c2ccccc2Cl)c2cc(Cl)ccc21 | 21.3 µM (active)
30 | CN=C(NS(=O)(=O)c1ccc(Cl)cc1)N1C[C@H](c2ccccc2)C(c2ccc(Cl)cc2)=N1 | inactive
31 | CCCCn1cc(C(=O)c2cccc3ccccc23)c2ccccc21 | inactive
32 | COc1ccc(C(C)(C)C)cc1CN[C@H]1C2CCN(CC2)[C@H]1C(c1ccccc1)c1ccccc1 | 26.8 µM (active)
33 | CCOc1ccc(Oc2ccc(OCc3cc(F)ccc3F)cc2)c(N)c1 | 10.7 µM (active)
34 | O=C1CN=C(c2cccc(Br)c2)c2oc3ccccc3c2N1 | 10.7 µM (active)
35 | NCCCCCNC1(c2ccccc2)CCCCC1 | inactive
36 | O=C(N1CCCCC1Cc1ccccc1)n1cc(-c2ccc(-c3ccccc3)cc2)nn1 (stereo not given) | 2.68 µM (active)
37 | CN(C(=O)CN1C(=O)COc2cc(Cl)c(Cl)cc21)[C@@H](CN1CCCC1)c1ccc(-c2cccc(C(N)=O)c2)cc1 | 13.5 µM (active)
38 | CCCCCn1cc(C(=O)Cc2ccccc2OC)c2ccccc21 | 1.9 µM (active)
39 | CCCCNC(C)(C)[P+](=O)O | inactive
40 | CN(C(=O)C(c1ccccc1)c1ccccc1)[C@H](CN1CC[C@H](O)C1)c1ccccc1 | inactive
